DAX1 inh-1 – inhibitors of human orphan nuclear receptor DAX1 (NR0B1) | AID 504766 | hit rate 0.99% among 340,000 | HEK293 Gal4-DAX1 luciferase reporter, luminescence | P51843 | inhibition, % at 6.75 µM;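 active means inhibition above the mean over all tested compounds plus 3 SD, cut at about 4.2% in these data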;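 further: inhibition shows as a rise in luminescence from relieved DAX1 repression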
DAX1 inh-2 – DAX1 (NR0B1) inhibition, primary screen; HEK293T StAR-luciferase reporter, SF-1/DAX-1 repression relief; inhibition, % at 6.8 µM; hit rate 1.1% among 370,000; AID 652010;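 active means inhibition above the mean over all tested compounds plus 3 SD, cut at about 3.6% in these data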;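 further: higher inhibition means more luminescence from relief of DAX-1 repression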
ssDAF-12 act – activates DAF-12 receptor from parasite S. stercoralis. HEK293 ssDAF-12/GRIP1 lit1-tk-luc reporter, luminescence; % of 3 µM dafachronic acid response. AID 652126. activation, % at 6.8 µM. hit rate 1% among 370,000;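 active means activation above the mean over all tested compounds plus 3 SD, cut at about 0.9% in these data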
hcDAF12 agonist – activators of H. contortus DAF-12 nuclear receptor; hit rate 1.4% among 370,000; AID 652067; HEK293 hcDAF-12 lit1-tk-luc reporter, luminescence; 0% DMSO, 100% Δ7-dafachronic acid; activation, % at 6.8 µM;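 active means activation above the mean of all tested compounds plus 3 SD, cut at about 5.5% in these data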
hgDAF12 agonist – agonists of H. glycines DAF-12 nuclear receptor | HEK293 GAL4-hgDAF12 UAS-luciferase reporter, agonist luminescence; normalized to butyrate control | activation, % at 6.8 µM | hit rate 1.8% among 370,000;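 active means activation above a cutoff set at the mean of all screened compounds plus 3 SD, cut at about 10% in these data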
DAX1 conf – NR0B1 (human) inhibition, confirmation | shares compounds with DAX1 inh-2 | HEK293T StAR-promoter luciferase reporter, SF-1/DAX-1 repression | inhibition, % at 6.8 µM | hit rate 87% among 2,400;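 active means inhibition above the average of every tested compound plus 3 SD, cut at about 3.8% in these data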;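 further: active compounds raise luminescence by relieving repression of the StAR reporter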
Target sequence (P51843 whole entry, looked up): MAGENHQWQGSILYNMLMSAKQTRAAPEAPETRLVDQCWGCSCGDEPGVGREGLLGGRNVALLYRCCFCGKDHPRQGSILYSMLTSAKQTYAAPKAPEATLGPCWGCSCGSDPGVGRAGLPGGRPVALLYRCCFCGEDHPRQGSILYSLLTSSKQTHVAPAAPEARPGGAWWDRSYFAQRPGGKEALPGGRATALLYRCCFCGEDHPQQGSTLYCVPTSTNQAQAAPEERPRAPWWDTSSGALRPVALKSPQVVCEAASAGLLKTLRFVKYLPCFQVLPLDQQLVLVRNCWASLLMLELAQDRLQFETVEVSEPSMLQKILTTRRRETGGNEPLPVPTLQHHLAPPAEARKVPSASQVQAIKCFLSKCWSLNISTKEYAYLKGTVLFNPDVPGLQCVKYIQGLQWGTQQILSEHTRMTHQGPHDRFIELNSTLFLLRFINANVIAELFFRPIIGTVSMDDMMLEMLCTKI
SF1 AF2mut Luc – nonselective inhibitor or artifact in SF-1 mutant DAX1 counter-screen; shares compounds with DAX1 inh-2; HEK293 StAR-luciferase, SF-1 AF2 mutant, luminescence; inhibition, % at 6.8 µM; hit rate 78% among 2,400;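 active means inhibition above the mean of all tested compounds plus 3 SD, cut at about 3% in these data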
Each line names hits and unclear results; the compound was inactive in the other large screens (follow-up assays come after a bar, where shown). Shown are actives, neighbours in structure and some others; about 4.1% of the full set was active somewhere.

O=S1(=O)CC2c3ccc(F)cc3CN2CN1Cc1ccc(F)cc1 (stereo unspecified)	none (no result: DAX1 inh-1)
CC(=O)N1C[C@@H](CN2C(=O)CCC2=O)[C@@H]2C[C@H]1c1ccccc1N2C	none (no result: DAX1 inh-1)
Cc1ccc(CC(=O)O/N=C(\N)c2ccccn2)cc1	DAX1 inh-2 5.0, hgDAF12 agonist 11.2 | DAX1 conf 4.0 | SF1 AF2mut Luc 3.2
O=C(Nc1ccc2nc3n(c(=O)c2c1)CCCCC3)c1ccccn1	DAX1 inh-2 4.8, hgDAF12 agonist 13 | DAX1 conf 9.1 | SF1 AF2mut Luc 4.7
OC(CN(Cc1ccccc1)Cc1ccccc1)c1ccccc1 (stereo unspecified)	none
O=C(Nc1ccc(Cl)cc1[N+](=O)[O-])c1ccc2c(c1)OCCO2	DAX1 inh-2 4.7 | DAX1 conf 10.3 | SF1 AF2mut Luc 4.2
CCc1sc(C(=O)Nc2nc(-c3ccccn3)cs2)cc1C	none (no result: DAX1 inh-2, ssDAF-12 act, hcDAF12 agonist, hgDAF12 agonist)
Cc1cc(Cl)ccc1OCc1cn2cccnc2n1	DAX1 inh-2 8.0, hgDAF12 agonist 11 | DAX1 conf 8.3 | SF1 AF2mut Luc 4.0
C/C(=C\C(=O)c1cccnc1)Nc1ccc(O)cc1	none
CN1CCN(c2ccc(NC(=O)c3ccccc3Br)cc2)CC1	none
C[C@H](CO)N1C[C@H](C)[C@H](CN(C)C(=O)Nc2cccc(F)c2)Oc2cc(Br)ccc2S1(=O)=O	none (no result: DAX1 inh-1)
CC1CC(C)CN(c2ccc([N+](=O)[O-])cc2-c2nn[nH]n2)C1 (stereo unspecified)	none
CCCCn1c(N)c(N(CCOC)C(=O)CSc2nnc(C)n2-c2ccc(OC)cc2)c(=O)[nH]c1=O	none
COc1ccc(CC(=O)Nc2cc(S(=O)(=O)N3CCCCC3)ccc2OC(C)C)cc1OC	none
Cc1cnc(C(=O)N(c2ccccc2)C(c2ccccc2)c2nc3ccccc3[nH]2)cn1 (stereo unspecified)	DAX1 inh-2 6.0 (no result: DAX1 inh-1) | DAX1 conf 5.0 | SF1 AF2mut Luc 3.7
COc1ccccc1OCCCC(=O)Nc1nnc(C2CCCO2)s1 (stereo unspecified)	DAX1 inh-2 6.1 | DAX1 conf 4.2 | SF1 AF2mut Luc 3.7
COC(=O)[C@]12C[C@H](CC(=O)NCCCN3CCCC3=O)C(=O)N(Cc3ccc(Cl)cc3Cl)C1=C[C@H](C(C)C)O[C@@H]2C1CC1	none (no result: DAX1 inh-1)
CC(C)C[C@@H](CN1CCC[C@@H]1CN1C(=S)NC[C@@H]1Cc1ccccc1)N1C[C@H](Cc2ccc(O)cc2)N(CC2CCCCCC2)C1=S	DAX1 inh-2 5.0 (no result: DAX1 inh-1) | DAX1 conf inactive | SF1 AF2mut Luc inactive
c1ccc(CNc2ccc3ccccc3n2)nc1	DAX1 inh-2 7.9, ssDAF-12 act 1.0, hcDAF12 agonist 8.0, hgDAF12 agonist 14.6 | DAX1 conf 12.3 | SF1 AF2mut Luc 8.2
O=C(c1ccco1)N1CCN(c2ccc(N3CCCCC3)nn2)CC1	DAX1 inh-2 7.8 | DAX1 conf 7.3 | SF1 AF2mut Luc 6.4
c1ccc(CSc2nc3ncccn3n2)cc1	DAX1 inh-2 6.8 | DAX1 conf 8.4 | SF1 AF2mut Luc 4.8
CCOC(=O)c1sc(=NC(=O)c2ccc(C)c(C)c2)n(C)c1C	none
O=C(O)c1ccc(N/N=C/c2ccc(-c3ccc(Cl)cc3Cl)o2)cc1	DAX1 inh-2 5.1 | DAX1 conf 14.5 | SF1 AF2mut Luc 5.6
O=c1[nH]c(COc2ccc(Br)cc2Cl)nc2ccccc12	DAX1 inh-2 7.4 | DAX1 conf 7.7 | SF1 AF2mut Luc 4.8
O=C(COc1cccc(Cl)c1Cl)Nc1ccc2c(c1)CCC2	none
Cc1ccc(OC(C)C(=O)N2CCc3ccccc32)c([N+](=O)[O-])n1 (stereo unspecified)	none
COc1ccc(-c2cc3c(o2)CCCC3OCCN2CCOCC2)cc1 (stereo unspecified)	DAX1 inh-2 4.7 (no result: DAX1 inh-1) | DAX1 conf 5.7 | SF1 AF2mut Luc 3.0
Cc1ccc(S(=O)(=O)N2[C@@H](c3ccccc3F)C(C(=O)O)=CC[C@H]2c2ccc3c(c2)OCO3)cc1	none
C#CCOC(=O)C[N+](C)(C)C/C=C/c1ccccc1	none
Cc1ccnc(NC(=O)c2ccc(S(=O)(=O)N3CCC(C)CC3)cc2)c1	DAX1 inh-2 10.9, hgDAF12 agonist 11.0 | DAX1 conf 13.2 | SF1 AF2mut Luc 7.6

Bioassay records deposited in PubChem by The Scripps Research Institute Molecular Screening Center.
